Screens as filed in PubChem BioAssay.
USP28 inh – blocks human USP28 ubiquitin-rhodamine cleavage | purified USP28, Ub-rhodamine cleavage fluorescence, 30 min | actives 3% (n = 47,000) | inhibition, % at 25 µM | AID 1645857 | Q96RU2
Target sequence (Q96RU2 whole entry, looked up): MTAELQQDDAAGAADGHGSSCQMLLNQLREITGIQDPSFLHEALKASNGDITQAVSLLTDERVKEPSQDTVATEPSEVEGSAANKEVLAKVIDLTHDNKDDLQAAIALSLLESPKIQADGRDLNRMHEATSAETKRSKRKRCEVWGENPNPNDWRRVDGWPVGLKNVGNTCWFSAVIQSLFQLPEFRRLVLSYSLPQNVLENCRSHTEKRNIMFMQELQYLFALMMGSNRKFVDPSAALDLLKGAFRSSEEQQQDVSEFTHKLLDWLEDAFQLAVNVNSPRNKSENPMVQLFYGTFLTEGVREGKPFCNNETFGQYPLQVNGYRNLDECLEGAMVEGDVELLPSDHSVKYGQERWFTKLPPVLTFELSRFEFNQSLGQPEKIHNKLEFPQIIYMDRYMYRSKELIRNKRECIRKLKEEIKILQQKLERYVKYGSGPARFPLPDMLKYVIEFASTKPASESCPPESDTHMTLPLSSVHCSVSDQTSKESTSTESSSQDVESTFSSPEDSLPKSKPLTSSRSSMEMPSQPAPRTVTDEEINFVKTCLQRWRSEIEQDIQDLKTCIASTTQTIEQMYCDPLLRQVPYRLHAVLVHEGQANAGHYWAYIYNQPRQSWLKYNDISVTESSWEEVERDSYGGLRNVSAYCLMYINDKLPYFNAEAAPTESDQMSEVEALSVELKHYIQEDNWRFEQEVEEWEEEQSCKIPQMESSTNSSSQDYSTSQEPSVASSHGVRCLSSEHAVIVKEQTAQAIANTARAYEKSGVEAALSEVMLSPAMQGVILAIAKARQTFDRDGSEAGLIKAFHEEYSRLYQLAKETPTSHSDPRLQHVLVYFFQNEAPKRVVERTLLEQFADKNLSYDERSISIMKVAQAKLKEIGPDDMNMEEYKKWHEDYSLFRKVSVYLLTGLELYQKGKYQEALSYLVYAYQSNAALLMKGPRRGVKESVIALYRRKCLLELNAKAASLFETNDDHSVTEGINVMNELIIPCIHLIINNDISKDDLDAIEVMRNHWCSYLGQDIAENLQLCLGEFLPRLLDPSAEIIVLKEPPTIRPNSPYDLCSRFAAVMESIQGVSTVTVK
USP17 inh – inhibitors of human USP17 deubiquitinase | inhibition, % at 50 µM | AID 1645855 | actives 6.5% (n = 47,000) | purified USP17, Ub-rhodamine cleavage fluorescence, 3 h | A8MUK1
USP10 block – inhibitors of human USP10 deubiquitinase. Q14694. purified USP10, Ub-rhodamine fluorescence, 60 min. inhibition, % at 20 µM. actives 1.1% (n = 47,000)
USP8 block – blocks human USP8 ubiquitin-rhodamine cleavage. P40818. purified USP8, Ub-rhodamine cleavage fluorescence, 30 min. inhibition, % at 20 µM. actives 4.2% (n = 47,000)
USP30 inh – inhibitors of human USP30 deubiquitinase | inhibition, % at 25 µM | purified USP30, Ub-rhodamine cleavage fluorescence | actives 5.3% (n = 47,000) | AID 1645860
Active calls of the source: *; . = not tested or not shown. Hits are enriched below; roughly 14% of the tested compounds scored in any of these assays. Cut-off read from the data, not from the text of the source: active = inhibition above about 30%; inactive = the rest.

SMILES	USP28 inh	USP17 inh	USP10 block	USP8 block	USP30 inh
COc1cnc(CSc2ccccc2)cc1OCC(=O)Nc1ccc(F)cc1F	11	34*	12	-3	36*
CCc1ccc(-n2nc(C)c3c2NC(=O)CC3C(=O)c2ccc3c(c2)OCCO3)cc1 (centres undefined)	0	57*	1	-1	-2
COc1ccc2c(ccn2CC(=O)NC(C)CCc2ccccc2)c1 (centres undefined)	2	1	-4	6	-16
O=C(Cc1ccccc1)NCc1nc(-c2cccc(-c3ccn[nH]3)c2)no1	8	0	-2	1	7
CC(C)OC(=O)c1cc2c(ccn2C)n1CC(=O)N1CCCC1	-72	-55	-6	-13	-280
Cn1ccc(CN2CCc3ccccc32)cc1=O	-56	-8	-1	51*	-220
CC(=O)c1ccc(NS(=O)(=O)c2cc(C)cc3c2OCCN3C)cc1	-5	-10	0	-2	-6
Cc1cccc(C(=O)Nc2cccc(SC(C(=O)Nc3ccc(O)c(C(=O)O)c3)c3ccccc3)c2)c1 (centres undefined)	52*	29	31*	88*	6
Cc1ccc2nc(-c3ccccc3O)c(NCCc3ccccc3)n2c1	6	16	7	80*	-12
COCCN1C(=O)c2ccccc2C(C(=O)Nc2cccc(C)n2)C1c1cccs1 (centres undefined)	-8	-6	2	-1	7
COc1ccc(Cl)cc1C(=O)Nc1ccc(-n2c(C)nc3ncccc3c2=O)cc1C	4	17	-2	8	17
C=C1C(=O)OC(CCCCC)C1C(=O)O (centres undefined)	36*	-36	7	7	8
Cc1nc(Nc2ccc(NC(=O)c3ccco3)cc2)cc(N2CCOCC2)n1	-8	-12	-2	-27	-17
O=C(CC1CCCCC1)Nc1cc(F)c2nc(N3CCOCC3)ccc2c1	-22	40*	-7	65*	-63
CCC1Oc2ccc(C(=O)c3ccco3)cc2NC1=O (centres undefined)	12	0	0	2	19
CCC(=O)Nc1nc2cc(NC(=O)Nc3ccc(C)cc3)ccc2s1	15	22	30*	47*	42*
Cc1cc(NCC2CCCO2)n2nc(-c3cccc(Cl)c3)c(C)c2n1 (centres undefined)	7	26	5	6	22
Cc1cccc(CCNC(=O)c2cc(OCc3ccccc3)nc3ccccc23)c1	3	4	5	-74	0
CCn1c(=O)c(C(=O)NCc2cccc(Cl)c2)nc2cccnc21	-7	.	-2	-41	-4
CCOc1cc(N2CCOCC2)c(OCC)cc1NC(=O)c1cc(-c2ccncc2)nc2ccccc12	9	66*	-6	70*	-9
CCN1CCc2nc(NC(=O)COc3ccc4ccccc4c3)sc2C1	-4	-12	-17	-31	-26
CC(=O)NC(Cc1ccc(C)cc1)C(=O)NC1CCN(C(=O)Nc2cccc(F)c2)CC1 (centres undefined)	5	2	-1	0	5
COc1ccc(OC)c(NC(=O)c2cc3c(OC)cccc3[nH]2)c1	0	7	-7	-8	-45
Cn1c(N)c(C(=O)COc2ccc([N+](=O)[O-])cc2Cl)c(=O)n(C)c1=O	2	-9	-1	-62	0
O=C(NCc1ccc(F)cc1)c1cn(CC2CCCO2)cc2c(=O)n(-c3ccccc3)nc1-2 (centres undefined)	-9	-2	-4	-2	0
SMILES	USP28 inh	USP17 inh	USP10 block	USP8 block	USP30 inh
COc1cc(NC(=O)Cn2nc(-c3ccc(F)cc3)ccc2=O)ccc1-n1cnnn1	15	79*	51*	39*	43*
CS(=O)(=O)Nc1cccc(C(=O)OCCSc2cccc(C(F)(F)F)c2)c1	22	-6	12	-5	-9
CC1CCCN(S(=O)(=O)c2ccc(-n3cnc(C(=O)N4CCCCC4)c3)nc2)C1 (centres undefined)	-4	-5	1	0	13
O=C1CC(c2ccc(F)cc2)CC2=C1C(c1cccc([N+](=O)[O-])c1)Nc1ccccc1N2 (centres undefined)	-1	-2	2	-50	6
COc1ccc(OC)c(CC2(NC(=O)c3ccccc3)N=C3C=CC=CN3C2=O)c1 (centres undefined)	-2	22	3	27	30*
C1=CCC(CN(CCCn2ccnc2)Cc2cnc[nH]2)CC1 (centres undefined)	-2	0	0	32*	6
COc1ccc(-c2nc(CNS(=O)(=O)c3ccc(OC)cc3)cs2)cc1	19	49*	3	-2	0
Cc1cc(F)ccc1NC(=O)Cn1c(C)cc(C)c1-c1nc(C2CC2)no1	4	48*	5	0	-7
O=C(CC(c1cccc(F)c1)n1cccc1)Nc1ccc2c(c1)OCO2 (centres undefined)	8	22	7	45*	0
COc1ccc(-c2cc3nc([C@H](C)NC(=O)COc4ccccc4F)nn3cn2)cc1	12	38*	18	17	47*
COc1cccc(C(=O)Nc2cccc(N3CCCC3=O)c2)c1OC	-6	0	0	4	6
N[C@@H](Cc1ccccc1)C(=O)N1CCC2(CC1)CN(C(=O)c1ccc(Cl)cc1)CCO2	45*	46*	1	-271	68*
CCCCOc1cccc(C(=O)Nc2ccc(OCC)c3ncccc23)c1	18	47*	-7	83*	1
COc1ccc(OCC(O)CNC(=O)Nc2cc(C)cc(C)c2)cc1 (centres undefined)	4	-2	4	-3	0
Cc1nc(SCC(=O)NC(C)c2ccccc2)c2oc3ccccc3c2n1 (centres undefined)	1	38*	40*	11	0
Cc1oc2cc3oc(=O)c(CCC(=O)N4CC[C@@]5(O)CCCC[C@H]5C4)c(C)c3cc2c1C	-2	-8	-3	-37	-1
C[C@@H]1CC[C@H]2C(CN3CCN(C/C=C/c4ccccc4)CC3)C(=O)O[C@]23[C@H]1CC[C@@]1(C)O[C@@H]31 (some centres undefined)	-1	-9	-1	-5	-9
Cc1ccc(C(=O)[C@H]2C(c3ccccc3OCC#N)=NO[C@]23C(=O)Nc2ccccc23)cc1	21	42*	9	9	29
Cn1c(SCC(=O)Nc2ccc3c(c2)OCCO3)nnc1-c1ccncc1	39*	5	0	22	21
CCn1c(CN2CCc3ccccc3C2)nc2cc(S(=O)(=O)N(C)C)ccc21	5	34*	-5	79*	-42
CCCCNc1ccccc1C(=O)OCc1nnc(-c2cc(-c3ccc(OC)c(OC)c3)nc3ccccc23)o1	-9	9	-4	72*	-37
O=C(Nc1ccccc1Sc1ncc(-c2ccc(Cl)cc2)cn1)c1ccco1	14	52*	5	21	24
O=C(Cn1cc(C(=O)c2ccc(F)cc2)c(=O)c2ccccc21)Nc1ccc2c(c1)OCO2	12	12	47*	71*	42*
CCCCC/C=C/C=C/C=C/c1c(O)ccc(O)c1C=O	1	5	3	4	15
CCOC(=O)c1noc2ncnc(N3CCc4ccccc43)c12	-2	8	0	-13	-1
